Data reported in PubChem BioAssay (Tox21).
Records with an inconclusive call do not appear. A call without a number means that no potency is given here. Calls of active or inactive are those of the source. Unless noted, calls come from the whole dose curve; as a rule, active = well fitted curve in the direction sought with a large enough effect in the repeat runs; inconclusive = weak or mixed curves; inactive = flat fitted curve, though single readings scatter.

system: not listed separately; assay: qHTS assay to test for compound auto fluorescence at 460 nm (blue) in HepG2 cells (AID 720687); details: autofluorescence 405/460 nm, 1 h; series mostly up to 91.3 µM
Summary of the method: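 Blue-channel autofluorescence (Ex/Em 405/460 nm, triamterene-equivalent) was measured after 1 hr compound exposure at 37 C, 5% CO2. Cells were HepG2, plated overnight at 37 C in MEM plus 10% FBS.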

Structure (SMILES) | Potency
Cc1ccccc1Cl | inactive
CCCCCCC(=O)O | inactive
COc1ccccc1[N+](=O)[O-] | inactive
Cc1ccccc1C=O | inactive
Nc1cccc(C(F)(F)F)c1 | inactive
COc1ccc(N)c(OC)c1 | inactive
Cc1ccc(Cl)cc1 | inactive
Cc1nnc(NS(=O)(=O)c2ccc(N)cc2)s1 | inactive
CC(=O)OCc1ccc2c(c1)OCO2 | inactive
NC(=O)NC(N)=O | inactive
CC(=O)c1nccs1 | inactive
OCc1ccc(Cl)cc1Cl | inactive
CC1(C)C(=O)N(Cl)C(=O)N1Cl | inactive
NC(=O)c1ncn([C@@H]2O[C@H](CO)[C@@H](O)[C@H]2O)n1 | inactive
CCOC(=O)CC(=O)OCC | inactive
CCCCCCCCCCCCCC(=O)O | inactive
O=C(c1ccccc1)c1ccc(O)c(O)c1O | inactive
O=[N+]([O-])c1ccccc1C(F)(F)F | inactive
COc1ccc([C@@H]2CC(=O)c3c(O)cc(O[C@@H]4O[C@H](CO[C@@H]5O[C@@H](C)[C@H](O)[C@@H](O)[C@H]5O)[C@@H](O)[C@H](O)[C@H]4O)cc3O2)cc1OC | inactive
CC(=O)OC(C)(C)C1CC=C(C)CC1 (configuration not stated) | inactive
OC[C@H]1O[C@@H](Oc2ccc(O)cc2)[C@H](O)[C@@H](O)[C@@H]1O | inactive
CCn1cc(C(=O)O)c(=O)c2cc3c(cc21)OCO3 | inactive
Cc1ccc([N+](=O)[O-])cc1N | inactive

target: Glucocorticoid receptor (Homo sapiens) (UniProt P04150); assay: qHTS assay to identify small molecule agonists of the glucocorticoid receptor (GR) signaling pathway (AID 720691; active = well fitted activation curve with a large enough effect in the signal ratio in the repeat runs, not every such curve was filed as active; the % refers to the signal ratio); details: GR-bla HeLa, beta-lactamase reporter ratio, 18 h; series mostly up to 62.4 µM
Summary of the method: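 Measures GR pathway activation through a GRE-beta-lactamase reporter stably integrated in HeLa cells, with 18 h compound treatment at 37 C and fluorescence detection using a FRET substrate.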

Glucocorticoid receptor (Homo sapiens), sequence (P04150 whole entry, looked up): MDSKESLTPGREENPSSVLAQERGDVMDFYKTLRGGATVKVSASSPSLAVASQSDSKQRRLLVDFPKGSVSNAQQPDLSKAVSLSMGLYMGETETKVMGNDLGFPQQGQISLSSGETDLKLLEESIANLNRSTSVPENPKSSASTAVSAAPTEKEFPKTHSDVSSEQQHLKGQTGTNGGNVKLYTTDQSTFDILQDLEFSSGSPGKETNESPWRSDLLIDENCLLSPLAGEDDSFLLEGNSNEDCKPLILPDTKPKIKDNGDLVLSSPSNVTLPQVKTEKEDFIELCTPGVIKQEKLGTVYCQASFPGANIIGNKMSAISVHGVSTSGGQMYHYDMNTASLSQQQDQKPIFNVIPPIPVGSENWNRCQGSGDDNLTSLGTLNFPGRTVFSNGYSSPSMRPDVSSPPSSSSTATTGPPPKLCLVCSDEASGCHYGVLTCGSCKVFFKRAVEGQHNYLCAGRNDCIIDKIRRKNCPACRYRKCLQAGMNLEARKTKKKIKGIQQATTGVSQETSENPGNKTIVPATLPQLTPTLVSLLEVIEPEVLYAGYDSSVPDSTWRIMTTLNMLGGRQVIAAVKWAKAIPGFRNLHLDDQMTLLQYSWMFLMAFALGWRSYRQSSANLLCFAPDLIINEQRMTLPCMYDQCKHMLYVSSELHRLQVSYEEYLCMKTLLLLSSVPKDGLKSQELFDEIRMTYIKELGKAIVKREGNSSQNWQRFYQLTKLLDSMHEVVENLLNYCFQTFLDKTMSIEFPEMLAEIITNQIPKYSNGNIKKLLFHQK

Structure (SMILES) | outcome
Cc1ccccc1Cl | inactive
CCCCCCC(=O)O | inactive
Cc1ccccc1C=O | inactive
COc1ccc(N)c(OC)c1 | inactive
Cc1ccc(Cl)cc1 | inactive
CC/C=C(\C(=O)N[C@@H]1C(=O)N2C(C(=O)OCOC(=O)C(C)(C)C)=C(COC(N)=O)CS[C@H]12)c1csc(N)n1 | inactive
CC(C)=CCC/C(C)=C/C=O | inactive
CC(=O)OCc1ccc2c(c1)OCO2 | inactive
CC(=O)c1nccs1 | inactive
CC1(C)C(=O)N(Cl)C(=O)N1Cl | inactive
CCc1cccc(CC)c1N | inactive
O=C(O)Cc1c[nH]c2ccccc12 | inactive
NC(=O)c1ncn([C@@H]2O[C@H](CO)[C@@H](O)[C@H]2O)n1 | inactive
CCCN(CCC)C(=O)SCC | inactive
CCOC(=O)CC(=O)OCC | inactive
CCCCCCCCCCCCCC(=O)O | inactive
CCCCCCCC(=O)O | inactive
O=C(c1ccccc1)c1ccc(O)c(O)c1O | inactive
Cc1ccc(C(C)C)cc1 | inactive
Cc1cc(CC(=O)O)n(C)c1C(=O)c1ccc(Cl)cc1 | inactive
C[Si](C)(C)N[Si](C)(C)C | inactive
CCCCCCCCC(=O)O | inactive
Cc1cc(C)cc(O)c1 | inactive
CC(C)(C)NC[C@H](O)COc1nsnc1N1CCOCC1 | inactive
